Screening data as filed in PubChem.
MITF primary: MITF inhibitors, primary screen, biochemical, AlphaScreen, human | Microphthalmia-associated transcription factor (Homo sapiens), O75030 | AlphaScreen MITF homodimerization, bead proximity signal | 0.91% of 650,000 active | inhibition, % at 2.6 µM; in the data active = inhibition above about 50%;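 note: 0% = vehicle wells with protein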
FBW7 activator: FBW7 E3 ligase activators, primary screen, biochemical, AlphaScreen, human; AID 1259310, 2017; F-box/WD repeat-containing protein 7 (Homo sapiens), Q969H0; 0.13% of 650,000 active; normalized activity (activation), % at 26.1 µM; AlphaScreen FBW7–phospho-cyclin E peptide binding, activator screen; in the data active = normalized activity above about 1.9%;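 note: purified mutant Fbw7 with reduced substrate affinity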
GPR151 ag: activators of human GPR151, primary screen, cell-based, PathHunter beta-arrestin, luminescence; G-protein coupled receptor 151 (Homo sapiens), Q8TDV0; PathHunter beta-arrestin GPR151 cells; activation, % at 11.2 µM; 1% of 650,000 active; in the data active = activation above about 4.9%;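 note: 0% = median of compound wells and 100% = cells with positive control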
Target sequence (Q8TDV0 whole entry, looked up): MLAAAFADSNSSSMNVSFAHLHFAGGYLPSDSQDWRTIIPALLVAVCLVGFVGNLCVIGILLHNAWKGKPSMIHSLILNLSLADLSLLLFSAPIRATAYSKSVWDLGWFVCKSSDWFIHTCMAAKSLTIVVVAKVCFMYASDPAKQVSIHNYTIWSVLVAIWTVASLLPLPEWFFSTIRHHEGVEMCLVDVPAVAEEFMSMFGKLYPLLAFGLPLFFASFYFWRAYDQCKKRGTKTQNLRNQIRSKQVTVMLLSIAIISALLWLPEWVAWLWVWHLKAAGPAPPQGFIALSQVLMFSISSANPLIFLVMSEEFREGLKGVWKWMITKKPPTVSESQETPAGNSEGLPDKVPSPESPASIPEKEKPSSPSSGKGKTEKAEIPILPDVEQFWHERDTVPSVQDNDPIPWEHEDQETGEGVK
TEAD-YAP block: TEAD-YAP interaction inhibition, primary screen, TEAD-YAP interaction inhibitor project, luminescence, HEK-TIYL cells. AID 1259422, 2018. TEAD-Gal4/YAP UAS-luciferase luminescence. inhibition, % at 9.12 µM. 1.4% of 640,000 active; in the data active = inhibition above about 32%;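 note: 0% = median of test compound wells and 100% = reference inhibitor wells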
GPR151 confirm: GPR151 activators, triplicate retest, confirmation, cell-based, PathHunter beta-arrestin, luminescence. activation, % at 11.2 µM. 6,700 tested, under 10 active. AID 1508609, 2020. shares compounds with GPR151 ag. GPR151 PathHunter beta-arrestin cells, 90 min; % of EA-reagent control over plate median;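 active = mean percent activation across replicates above the confirmation screen cutoff of 4.91%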
GPR119 ag: GPR119 activators in beta-arrestin cells, counter-screen for GPR151 activator project, cell-based, PathHunter beta-arrestin, luminescence, triplicate; shares compounds with GPR151 ag; 90 min; 0 = compound-well median, 100 = enzyme-acceptor control; activation, % at 11.2 µM; 0.3% of 6,700 active; AID 1508611, 2020;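 active = mean percent activation in the counterscreen above 29.09%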;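 note: counterscreen on off-target GPR119 to flag nonselective hits from the GPR151 activator screen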
Active calls of the source: *; x = no result shown; ! = a repeat was not active. A selection: hits, their analogues and other compounds. The true share with any hit is near 3.4%.

SMILES	MITF primary	FBW7 activator	GPR151 ag	TEAD-YAP block	GPR151 confirm	GPR119 ag
CC(C)NC(=O)c1ccccc1NS(=O)(=O)c1cc(Cl)ccc1Cl	17	0	1	14	x	x
COc1ccccc1-c1cc2nc(C)c(CCC(=O)N3CCCCC3)c(C)n2n1	3	0	0	-3	x	x
CCOC(=O)c1c(NC(=S)NC(=O)N(C)C)sc(C)c1-c1cccs1	1	0	5.1*	0	1	7
O=C(CSc1nc2ccccc2c(=O)n1CC1CCC(C(=O)N2CCN(c3ccccc3)CC2)CC1)c1ccccc1 (stereo not drawn)	0	0	2	-21	x	x
Cc1ccc(C(=O)NC(C(=O)O)C(C)C)cc1 (stereo not drawn)	9	0	7.8*	9	0	-3
CN(c1ccc(Br)cc1)S(=O)(=O)c1cc2c(cc1Cl)NC(=O)CO2	8	0	2	1	x	x
COCCCNc1nc2nonc2nc1N1CCN(CCOc2ccccc2)CC1	1	0	7.2*	8	1	-1
OCc1ccc(CN2CCCC(c3[nH]ncc3-c3c(F)cccc3F)C2)o1 (stereo not drawn)	5	0	1	5	x	x
COc1cccc2c(S(=O)(=O)Nc3ccc(C(=O)O)cc3)ccnc12	8	0	-1	-15	x	x
O=C(c1cc2nc(-c3cccs3)cc(C(F)(F)F)n2n1)N1CCCCCC1	-7	1	1	10	x	x
CCOc1cc(/C=N/Nc2nnc3c(n2)[nH]c2ccc(C)cc23)ccc1O	-7	0	0	3	x	x
Cc1n[nH]c(C)c1CCC(=O)N/N=C/c1ccc(Cl)cc1	13	0	6.0*	0	0	4
O=c1oc2ccccc2c(NCCc2ccccc2)c1CN1CCCC1	17	0	0	-8	x	x
CCOC(=O)c1ccccc1NC(=O)c1cn(-c2ccc(F)cc2F)c(=O)c2ccccc12	7	0	6.7*	0	0	8
O=C(Nc1ccc(Oc2ccc(Cl)cc2)cc1)C1CCCN1C(=O)OCc1ccccc1 (stereo not drawn)	11	0	5.5*	5	-1	4
O=C(NC1CCCC1)C(c1cccs1)N(C(=O)c1ccno1)c1cccnc1 (stereo not drawn)	12	0	0	-3	x	x
O=C(Nc1cccc2ncccc12)c1ccc(N2CCOCC2)c([N+](=O)[O-])c1	12	0	0	8	x	x
COC(=O)C1=C(C)N(CC(C)C)C(=O)/C1=C\c1ccc(Cl)cc1	-17	0	1	-15	x	x
CC(C)CC(=O)Nc1nn2c(-c3cccs3)nnc2s1	0	0	5.5*	-8	0	-6
Cc1ccc2nc(-c3ccccn3)cc(C(=O)Nc3ccc([N+](=O)[O-])cn3)c2c1	-2	0	15*	3	0	3
CCCNC(=O)Cn1cnc2c(nnn2-c2cc(C)cc(C)c2)c1=O	0	0	7.0*	9	0	-1
Cn1ccc(C(=O)NCC2Cc3cc(-c4cnccn4)cc(Cl)c3O2)n1 (stereo not drawn)	18	0	1	-1	x	x
COCCOC(=O)c1c(C)oc2ccc(OCC#N)cc12	4	0	11*	-11	-1	-7
COc1cc2c(cc1OC)C(COc1ccc(F)cc1)N(C(=O)/C=C/c1cc(OC)c(OC)c(OC)c1)CC2 (stereo not drawn)	5	0	6.3*	7	1	10
Cc1ccc(CNC(=O)c2csnn2)cc1	7	0	13*	-3	1	7
SMILES	MITF primary	FBW7 activator	GPR151 ag	TEAD-YAP block	GPR151 confirm	GPR119 ag
COCCN1CCCc2ccc(NS(=O)(=O)c3cc(C)ccc3C)cc21	-1	0	5.2*	15	0	3
CCOC(=O)c1c(C)n(C)c2ccc(OCC#N)cc12	14	0	7.1*	11	0	0
C=CCn1c(=O)c2c(nc3n(-c4ccc(Cl)cc4)c(C)c(C)n23)n(C)c1=O	12	0	-1	11	x	x
C=CCOc1ccc(CNC2CCCC2)cc1OC	-24	0	5.7*	-1	0	3
Brc1ccc(SCCc2ccncc2)cc1	22	1	12*	2	-1	-14
Brc1ccc(-c2nnc3sc(CN4CCOCC4)cn23)cc1	13	0	0	2	x	x
COc1cc(NC(=S)NCc2ccc3c(c2)OCO3)cc(OC)c1	-14	0	0	-1	x	x
CC1CCN(S(=O)(=O)c2ccc(F)c(C(=O)Nc3ccc(F)cc3)c2)CC1	-9	0	0	-11	x	x
COc1cc2nc(Nc3ccncc3)nc(Nc3ccc(N4CCOCC4)cc3)c2cc1OC	18	0	6.6*	-7	0	-2
O=C(Nc1cc(C(F)(F)F)ccc1Cl)c1cc2n(n1)C(C(F)(F)F)CC(c1ccc3c(c1)OCO3)N2 (stereo not drawn)	14	0	0	3	x	x
CC1CCCN(CCCNC(=O)c2ccc3c(c2)NC(=O)C(N2CCOCC2)S3)C1 (stereo not drawn)	-4	0	6.2*	-2	0	-4
Cc1cc(C(=O)Nc2ccccc2C(F)(F)F)on1	7	0	5.3*	-6	1	4
Cn1c(=O)c2c(nc(NCCO)n2Cc2ccc(Br)cc2)n(C)c1=O	6	0	5.5*	21	1	4
COc1ccc(CN(C(=O)c2cccs2)C2CCS(=O)(=O)C2)cc1 (stereo not drawn)	14	0	0	0	x	x
Nc1nc(Nc2ccccc2)cc(Nc2ccc(N3CCOCC3)cc2)n1	5	0	-2	15	x	x
CC(=O)C1=C(C)N(Cc2ccccc2)C(=O)N[C@H]1c1cccc(F)c1	27	0	6.9*	x	0	8
COc1ccccc1NC(=O)C1CC(=O)OC12CCOC(C)(C)C2 (stereo not drawn)	-4	0	6.5*	-19	0	7
CN(C)CC(C)(O)c1ccc2c(c1)CN(Cc1cccn1-c1ccccn1)CCO2 (stereo not drawn)	-19	0	1	-2	x	x
c1ccc(-n2ncc3c(Nc4cccc5ccccc45)ncnc32)cc1	16	0	5.7*	-2	-1	-8
CC(=O)NCC1CCCN(c2nc3nonc3nc2N2CCSCC2)C1 (stereo not drawn)	0	0	5.5*	-5	1	4
Nc1ncc([N+](=O)[O-])c(Oc2ccccc2F)n1	5	0	0	-1	x	x
c1ccc(N2CCN(c3nc(Nc4ccc(N5CCOCC5)cc4)c4[nH]cnc4n3)CC2)nc1	7	0	2	-14	x	x
